The results in this text go back to the supplement of paper PMC6089552.

The campaign covered roughly 3,200 compounds. About 300 (9.4%) showed activity. Many of the other results were omitted from the sample, so actives are more common in it than they were. Unmarked numbers belong to inactive results.

The subject of the assay is A673/TR/shEF. Briefly: cell viability (LOESS-normalised, relative to median of negative controls) (log2 ratio); higher = more viable cells (less compound effect), active = hit call of the paper (over 3 MAD below the median). As to conditions: treatment time: 72 h. The method in brief:
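A673/TR/shEF Ewing sarcoma cells were plated at 1,500 per well in 384-well plates and cultured with or without doxycycline, added 24 h before compounds, to induce EWS-FLI1 shRNA knockdown. Library compounds at two or more concentrations, alongside DMSO controls, were applied for three days. Cell viability was measured by CellTiter-Glo luminescence on an Envision reader. Readings were LOESS-corrected per plate, divided by the median of negative controls and log2-transformed, and hits were wells lying at least three median absolute deviations from the median of all screened wells.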

The mark [1] stands for this setting: 0.25 µM, library screen: screen2, EWS-FLI1 expression: high (no doxycycline).
[2] abbreviates: 0.25 µM, library screen: screen2, EWS-FLI1 expression: low (doxycycline-induced shRNA knockdown).
Where [3] appears, read: 2.5 µM, library screen: screen2, EWS-FLI1 expression: high (no doxycycline).
The mark [4] stands for this setting: 2.5 µM, library screen: screen2, EWS-FLI1 expression: low (doxycycline-induced shRNA knockdown).
Where [5] appears, read: 0.025 µM, library screen: screen2, EWS-FLI1 expression: high (no doxycycline).
The mark [6] stands for this setting: 0.025 µM, library screen: screen2, EWS-FLI1 expression: low (doxycycline-induced shRNA knockdown).
Where [7] appears, read: 0.25 µM, library screen: screen1, EWS-FLI1 expression: high (no doxycycline).
[8] abbreviates: 0.25 µM, library screen: screen1, EWS-FLI1 expression: low (doxycycline-induced shRNA knockdown).
The mark [9] stands for this setting: 2.5 µM, library screen: screen1, EWS-FLI1 expression: high (no doxycycline).
Where [10] appears, read: 2.5 µM, library screen: screen1, EWS-FLI1 expression: low (doxycycline-induced shRNA knockdown).
[11] abbreviates: 25 µM, library screen: screen2, EWS-FLI1 expression: high (no doxycycline).
The mark [12] stands for this setting: 25 µM, library screen: screen2, EWS-FLI1 expression: low (doxycycline-induced shRNA knockdown).

Turning to `C=CCN1CC[C@@]2(C)c3cc(O)ccc3CC1[C@@H]2C`, the “cell viability (log2)” value runs as follows: under setting [1], 0.194; under setting [2], 0.135; under setting [3], 0.028; under setting [4], 0.047.

For the compound `N#C[C@H](O[C@@H]1O[C@H](CO[C@@H]2O[C@H](CO)[C@@H](O)[C@H](O)[C@H]2O)[C@@H](O)[C@H](O)[C@H]1O)c1ccccc1`, the “cell viability (log2)” value reads like this: under setting [5], 0.166; under setting [6], 0.0523; under setting [7], 0.122; under setting [8], -0.00438; under setting [1], 0.174; under setting [2], 0.00657. Besides, the “cell viability (log2)” value by setting is: under setting [9], 0.113; under setting [10], 0.0319; under setting [3], 0.1; under setting [4], 0.0264; under setting [11], 0.202; under setting [12], 0.0554.

Consider `CC(=O)[C@H]1CC[C@H]2[C@@H]3CC[C@H]4C[C@H](O)CC[C@]4(C)[C@H]3CC[C@]12C`, for which the “cell viability (log2)” value is 0.267 under setting [1], 0.093 under setting [2], 0.266 under setting [3] and 0.165 under setting [4].

For the compound `CC(=O)[C@H]1CC[C@H]2[C@@H]3CC[C@H]4C[C@@H](O)CC[C@]4(C)[C@H]3CC[C@]12C`, the “cell viability (log2)” value by setting is: under setting [7], 0.0984; under setting [8], 0.068; under setting [9], 0.0674; under setting [10], 0.135.

In the case of `CC(=O)[C@H]1CC[C@H]2[C@@H]3CC[C@H]4C[C@H](O)CC[C@]4(C)[C@H]3C(=O)C[C@]12C`, the “cell viability (log2)” value by setting is: under setting [1], 0.0616; under setting [2], 0.101; under setting [3], -2.77 (active); under setting [4], -0.524 (active).

On to `CNC(=O)Oc1cccc2c1OC(C)(C)C2`, for which the “cell viability (log2)” value is 0.0513 under setting [7], 0.0685 under setting [8], 0.07 under setting [9] and 0.106 under setting [10].

In the case of `ClC1=C(Cl)[C@]2(Cl)[C@@H]3[C@@H]4C[C@@H]([C@H]5O[C@@H]45)[C@@H]3[C@@]1(Cl)C2(Cl)Cl`, the “cell viability (log2)” value by setting is: under setting [7], 0.163; under setting [8], 0.0877; under setting [9], 0.115; under setting [10], 0.192.

Turning to `CC(=O)O[C@H]1CC[C@]2(C=O)C3CC[C@]4(C)[C@@H](C5=CC(=O)OC5)CC[C@]4(O)C3CC[C@]2(O)C1` (some centres undefined), the “cell viability (log2)” value was 0.0163 under setting [7], -0.145 under setting [8], -1.12 (active) under setting [9] and -1.15 (active) under setting [10].

For the compound `C[C@]12CC[C@H]3[C@@H](CC[C@]4(O)C[C@@H](O)CC[C@]34C=O)[C@@]1(O)CC[C@@H]2C1=CC(=O)OC1`, the “cell viability (log2)” value reads like this: under setting [7], 0.0251; under setting [8], -0.17; under setting [9], -1.21 (active); under setting [10], -1.3 (active).

In the case of `CC(=O)OC1CCC23C(=O)OC45CCC(C6=CC(=O)OC6)C4(C)CCC2C5CCC3(O)C1` (centres undefined), the “cell viability (log2)” value is -0.0349 under setting [7], -0.171 under setting [8], -1.11 (active) under setting [9] and -1.12 (active) under setting [10].

For the compound `CC(=O)O[C@H]1CC[C@@]2(C)C(=CCC3C2CC[C@]2(C)C(=O)CCC32)C1` (some centres undefined), the “cell viability (log2)” value reads like this: under setting [7], 0.0955; under setting [8], 0.0874; under setting [9], 0.042; under setting [10], 0.106.

Consider `NCCC(O)C(=O)NC1CC(N)C(OC2OC(CN)C(O)C(O)C2N)C(OC2OC(CO)C(O)C2O)C1O` (centres undefined), for which the “cell viability (log2)” value under setting [7] was 0.0254, the “cell viability (log2)” value under setting [8] was -0.0377, the “cell viability (log2)” value under setting [9] is 0.12 and the “cell viability (log2)” value under setting [10] is -0.0236.

With `CCN1C[C@]2(C)CC[C@H](O)[C@]34C1[C@H](C[C@H]23)[C@@]1(O)C[C@H](OC)[C@H]2C[C@@H]4[C@@H]1[C@H]2O`, the “cell viability (log2)” value is 0.0509 under setting [1], 0.0197 under setting [2], 0.0295 under setting [3] and 0.0503 under setting [4].

Regarding `COC(=O)COc1ccc(Cl)cc1Cl`, the “cell viability (log2)” value is 0.022 under setting [7], -0.0423 under setting [8], 0.11 under setting [9] and 0.0409 under setting [10].

Regarding `COc1cccc(CN2CCN(Cc3cccc(F)c3)CC2)c1`, the “cell viability (log2)” value is 0.0335 under setting [7], 0.131 under setting [8], 0.0329 under setting [9] and 0.0279 under setting [10].

Regarding `C[C@@H]1CC[C@@]2(NC1)O[C@H]1C[C@H]3[C@@H]4CC=C5C[C@@H](O)CC[C@]5(C)[C@H]4CC[C@]3(C)[C@H]1[C@@H]2C`, the “cell viability (log2)” value reads like this: under setting [5], 0.0804; under setting [6], 0.071; under setting [7], 0.101; under setting [8], 0.14; under setting [1], 0.194; under setting [2], 0.0802. Also, the “cell viability (log2)” value was 0.13 under setting [9]; 0.0856 under setting [10]; 0.106 under setting [3]; 0.133 under setting [4]; 0.0875 under setting [11]; 0.0211 under setting [12].

With `CC(O)C(C)OC(=O)[C@@H]1C[C@@H]2c3cccc4c3c(cn4C(C)C)C[C@H]2N(C)C1` (some centres undefined), the “cell viability (log2)” value under setting [1] is 0.174, the “cell viability (log2)” value under setting [2] is 0.171, the “cell viability (log2)” value under setting [3] is 0.12 and the “cell viability (log2)” value under setting [4] was 0.112.

Take `NCCc1cccc(O)c1`: the “cell viability (log2)” value is 0.0584 under setting [7], 0.0834 under setting [8], 0.0622 under setting [9] and 0.0348 under setting [10].

Regarding `CN1CC[C@@]2(C)c3cc(O)ccc3N(C)C12` (some centres undefined), the “cell viability (log2)” value runs as follows: under setting [1], 0.117; under setting [2], 0.0622; under setting [3], 0.072; under setting [4], 0.0674.

On to `CNNC`, for which the “cell viability (log2)” value reads like this: under setting [5], 0.186; under setting [6], 0.0401; under setting [7], 0.136; under setting [8], 0.152; under setting [1], 0.206; under setting [2], 0.035. Moreover, the “cell viability (log2)” value was 0.115 under setting [9]; 0.131 under setting [10]; 0.112 under setting [3]; 0.0817 under setting [4]; 0.239 under setting [11]; 0.143 under setting [12].
